Bioassay records: PubChem BioAssay, National Center for Advancing Translational Sciences (NCATS)
Shown are actives, neighbours in structure and some others; about 9.9% of the full set was active somewhere.
Tau fluor cs: Counterscreen qHTS for Inhibitors of Tau Fibril Formation, Fluorescence Polarization | tau K18 P301L Alexa594 fluorescence, heparin fibrillization | Potency, µM (doses to about 57.7 µM), without a hit: at the top dose activity change, negative = decrease | hit rate 0.93% among 280,000; active = well fitted curve in the direction sought with a large enough effect; inconclusive = small, poorly fitted or top-dose-only effect, or another doubt; inactive = no such curve, though single readings can be large; an effect the other way counts as inactive or inconclusive; also: nearly all actives have a fitted effect of over 55% in size
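Human K18 P301L tau (15 uM unlabeled plus 0.24 uM Alexa 594-labeled, final) in 100 mM sodium acetate pH 7 was mixed with compound and 20 uM heparin and incubated 6 hr at 37 C.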
HPGD block: qHTS Assay for Inhibitors of HPGD (15-Hydroxyprostaglandin Dehydrogenase) | 15-hydroxyprostaglandin dehydrogenase [NAD(+)] (Homo sapiens), P15428 | purified HPGD, NADH fluorescence kinetic, PGE2 substrate | hit rate 4.3% among 150,000 | Potency, µM, inactives show top-dose activity change, negative = inhibition, hits mostly inhibitors
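NADH formation kinetics: reaction with 30 uM PGE2 and 1 mM NAD+ (final), 20 nM enzyme, Tris-HCl pH 8 with Tween 20, after 15 min compound preincubation at room temperature. Fluorescence change, last versus first of five reads.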
Tau FP inhib: qHTS for Inhibitors of Tau Fibril Formation, Fluorescence Polarization; hit rate 0.39% among 280,000; AID 1468, 2008; Microtubule-associated protein tau (Homo sapiens), P10636; K18 P301L tau heparin fibrillization, Alexa594 FP, 6 h; Potency, µM (doses to about 57.7 µM), for inactives: at the highest dose activity, negative = inhibition, most hits filed as inhibitors; active = well fitted curve in the direction sought with a large enough effect; inconclusive = small, poorly fitted or top-dose-only effect, or another doubt; inactive = no such curve, though single readings can be large; an effect the other way counts as inactive or inconclusive; also: nearly all actives have a fitted effect of over 55% in size
Target sequence (P10636 561-689 P618L limits assumed): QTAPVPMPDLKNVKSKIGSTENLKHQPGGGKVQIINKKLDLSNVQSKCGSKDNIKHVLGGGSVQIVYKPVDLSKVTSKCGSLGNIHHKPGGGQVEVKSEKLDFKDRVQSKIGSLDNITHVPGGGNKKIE
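FP of Alexa 594-tau after heparin (20 uM) induction. Substrate: human K18 P301L, 15 uM unlabeled, 0.24 uM labeled. Buffer 100 mM sodium acetate pH 7. 6 hr, 37 C.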
ALDH1A1 block: qHTS Assay for Inhibitors of Aldehyde Dehydrogenase 1 (ALDH1A1); Purified ALDH1A1, NADH fluorescence, propionaldehyde substrate; Potency, µM (series often up to 75.3 µM), without a hit: at the top dose activity, negative = inhibition, actives largely listed as inhibitors; hit rate 7.3% among 220,000;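 also: plate controls were no enzyme wells and a reference inhibitor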
KDM4E inh: qHTS Assay for Inhibitors of Human Jumonji Domain Containing 2E (JMJD2E). Lysine-specific demethylase 4E (Homo sapiens), B2RXH2. Potency, µM (top dose mostly 57.1 µM), for inactives: at the highest dose activity change, negative = inhibition, most hits filed as inhibitors. JMJD2E catalytic domain, FDH-coupled NADH fluorescence (FDH is formaldehyde dehydrogenase). hit rate 1.6% among 230,000. AID 2147, 2009;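 also: 0% = wells with enzyme and -100% = buffer wells without enzyme; nearly all actives have a fitted effect of over 50% in size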
Target sequence (B2RXH2 1-337 limits assumed): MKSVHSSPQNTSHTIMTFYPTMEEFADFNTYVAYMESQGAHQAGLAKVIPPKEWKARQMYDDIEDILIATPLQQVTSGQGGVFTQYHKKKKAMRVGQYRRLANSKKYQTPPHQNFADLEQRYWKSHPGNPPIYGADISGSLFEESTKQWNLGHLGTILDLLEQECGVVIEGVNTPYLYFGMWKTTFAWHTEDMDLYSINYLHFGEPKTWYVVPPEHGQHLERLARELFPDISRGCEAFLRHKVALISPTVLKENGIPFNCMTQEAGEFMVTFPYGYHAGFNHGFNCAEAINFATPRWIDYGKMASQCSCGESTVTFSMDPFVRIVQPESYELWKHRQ
Tau ThT inhib: qHTS for Inhibitors of Tau Fibril Formation, Thioflavin T Binding; Potency, µM (doses to about 57.4 µM), without a hit: top-dose activity, negative = inhibition, actives largely listed as inhibitors; hit rate 2.1% among 270,000; recombinant tau K18 P301L (four-repeat tau fragment), heparin-induced fibrillization, ThT fluorescence; AID 1460, 2008; Microtubule-associated protein tau (Homo sapiens), P10636; active = well fitted curve in the direction sought with a large enough effect; inconclusive = small, poorly fitted or top-dose-only effect, or another doubt; inactive = no such curve, though single readings can be large; an effect the other way counts as inactive or inconclusive; also: nearly all actives have a fitted effect of over 55% in size
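In this qHTS, human K18 P301L tau is incubated with compound and heparin for 6 hr at 37 C, and Thioflavin T fluorescence then reports fibril load.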
* = called active by the depositor; ? = inconclusive; . = no result shown; [ ] = remark or other dose. Unless noted, calls follow the shape of the dose curve; as a rule, active = well fitted inhibition curve with a large enough effect (not every such curve was filed as active); inconclusive = small, poorly fitted or top-dose-only effect, or another doubt; inactive = no such curve, though single readings can be large or run the other way. Unless noted, % is scaled to controls: 0 for no effect and ±100 for the full control effect; potency is read from the fitted curve at half-maximal effect.

SMILES	Tau fluor cs	HPGD block	Tau FP inhib	ALDH1A1 block	KDM4E inh	Tau ThT inhib
COCCN(C(=O)c1ccco1)c1nnc(-c2ccc(F)cc2)s1	-5%	.	11%	?	-14%	-12%
Cc1ccnc(SCC(=O)N2CCc3ccccc3C2)n1	-39%	.	-10%[2.34 µM]	18µM*	-7%	-4%
CN(C)CCN(C(=O)c1ccccc1Cl)c1nc2c(Cl)cccc2s1	-18%	-20%	-10%	32µM*	?	?
O=C(NCCSc1ccccc1)c1ccccc1Cl	-17%	13µM*	3%	-7%	-5%	-14%
COc1cccc(/C=C/C(=O)OCC(=O)c2c[nH]c3ccccc23)c1OC	?	-10%	?	6%	?	-8%
COc1ccccc1-c1nc2ccccc2nc1-c1ccccc1OC	-4%	-8%	1%	?	-11%	0%
COC(=O)c1ccc(CC(=O)c2ccc(O)cc2O)o1	?	32µM*	-12%	?	?	?
CN(c1ccccc1)S(=O)(=O)c1cccc(C(=O)Nc2ccc3c(c2)CCC3)c1	?	-24%	-12%	10µM*	-1%	-7%
OCCNC(=S)NCc1ccccc1	4%	.	10%	.	-2%	-4%
COCCN=c1scc(-c2cccs2)n1/N=C/c1ccc(O)c(O)c1O	2%	.	6%	1.1µM*	-15%	5%
O=C(CNC(=S)NC(=O)c1ccco1)c1ccccc1	-7%	-14%	-14%	20µM*	5%	1%
Cn1c(/C=N/Nc2nc3ccccc3[nH]2)nc2ccccc21	?	.	0%	0%	-8%	4µM*
CC(C)=Cc1oc2ccc([N+](=O)[O-])cc2c1N1CCOCC1	-5%[2.34 µM]	.	-4%[2.34 µM]	9%	-9%	3%
CCCNC(=O)c1cc(C)no1	-7%	-6%	-2%	9%	5%	-15%
COc1ccc(C(=O)C(/C=N/O)=N/Nc2ccc(F)cc2)cc1	-19%	.	17%	15%	-4%	?
CC(C)(CCC(C)(C)c1ccccc1)c1ccccc1	.	-2%	.	11%[13.5 µM]	.	.
COC(=O)c1cc(=O)n(Cc2cccs2)c(=NCc2cccs2)s1	1%	-15%	-4%	0.32µM*	8%	-1%
COc1ccc(C(C)=O)cc1COC(=O)c1ccc(OCc2c(C)noc2C)cc1	-15%	-12%	-9%	7.9µM*	-2%	0%
CCOC(=O)C1C(=O)CC(=O)CC1CC(C)SCC (stereo not given)	2%	-21%	-5%	13µM*	7%	-1%
CC(C)c1ccc(/C=C/C(=O)NCc2ccc(S(N)(=O)=O)cc2)cc1	-10%	.	-8%	28µM*	-4%	-17%
O=S(=O)(c1ccc(C2=CSC3=NCCN23)cc1)N1CCOCC1	-4%	?	-14%	16µM*	?	-15%
Cc1cc(N(C)C)c(C#N)c(NCc2ccccc2)n1	-17%	-25%	?	2%	6%	-7%
Cc1ccccc1-c1cc(Nc2ccc(F)cc2)ncn1	-28%	14µM*	-3%	-5%	-14%	6%
